Hit rate of the full screen: of about 2,400 compounds, about 750 (31%) were called active.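 The calls were made as follows: active = median signal gain over dofetilide-blocked control wells reaching their mean plus 3 SD, so readout 1 at least 0; inactive = the rest.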 The list shows a part of the results. Where a SMILES comes first, the peptide text is derived from it. The star is where a group is joined. Cbz = O=C(OCc1ccccc1)*
The molecules below were run against Voltage-gated inwardly rectifying potassium channel KCNH2 (Homo sapiens) (UniProt Q12809) (assay: hERG protection against dofetilide inhibition, confirmation, cell-based, thallium flux, duplicate retest, dofetilide IC70 (AID 1835)). Settings: hERG cell line, FluxOR thallium flux, dofetilide-blocked; at 10 µM; stronger effect = higher value.
Voltage-gated inwardly rectifying potassium channel KCNH2 (Homo sapiens), sequence (Q12809 whole entry, looked up): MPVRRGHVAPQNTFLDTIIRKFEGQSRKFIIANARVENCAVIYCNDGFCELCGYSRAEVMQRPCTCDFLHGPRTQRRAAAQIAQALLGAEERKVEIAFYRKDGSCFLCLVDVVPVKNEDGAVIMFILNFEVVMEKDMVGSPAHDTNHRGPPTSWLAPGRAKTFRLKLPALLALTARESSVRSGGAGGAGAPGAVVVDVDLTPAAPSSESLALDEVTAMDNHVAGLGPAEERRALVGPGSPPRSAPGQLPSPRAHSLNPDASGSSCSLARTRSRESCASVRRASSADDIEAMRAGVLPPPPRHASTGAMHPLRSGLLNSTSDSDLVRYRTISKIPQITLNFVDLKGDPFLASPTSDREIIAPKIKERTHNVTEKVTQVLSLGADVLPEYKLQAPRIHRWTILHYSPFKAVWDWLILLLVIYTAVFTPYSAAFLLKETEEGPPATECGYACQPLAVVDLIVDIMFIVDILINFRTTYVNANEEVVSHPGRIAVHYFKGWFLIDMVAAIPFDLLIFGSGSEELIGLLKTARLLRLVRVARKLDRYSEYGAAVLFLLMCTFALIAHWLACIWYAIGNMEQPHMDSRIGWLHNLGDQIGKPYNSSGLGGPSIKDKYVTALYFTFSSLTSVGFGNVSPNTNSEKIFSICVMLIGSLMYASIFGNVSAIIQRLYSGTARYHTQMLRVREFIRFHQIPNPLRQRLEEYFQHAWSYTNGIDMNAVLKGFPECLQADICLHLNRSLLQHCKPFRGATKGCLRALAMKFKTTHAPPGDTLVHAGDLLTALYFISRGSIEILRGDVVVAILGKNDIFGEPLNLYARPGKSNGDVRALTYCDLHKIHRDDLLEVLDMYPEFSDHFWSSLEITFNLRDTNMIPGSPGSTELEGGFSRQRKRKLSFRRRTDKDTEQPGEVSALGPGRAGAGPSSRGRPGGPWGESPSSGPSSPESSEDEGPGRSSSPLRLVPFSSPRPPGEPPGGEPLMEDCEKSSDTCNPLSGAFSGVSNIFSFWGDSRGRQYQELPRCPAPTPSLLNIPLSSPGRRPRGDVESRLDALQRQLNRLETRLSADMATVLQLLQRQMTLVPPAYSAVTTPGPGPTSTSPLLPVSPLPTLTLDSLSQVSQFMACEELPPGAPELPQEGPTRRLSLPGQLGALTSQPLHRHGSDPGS

Row | SMILES | activity increase over dofetilide control, less the hit threshold
1 | CN(C(=O)CCc1ccccc1)c1nnc(-c2ccncc2)s1 | -24% (inactive)
2 | O=c1[nH]c(SCc2cccc(Cl)c2)nc2ccccc12 | -14% (inactive)
3 | C[n+]1ccccc1/C=C/c1ccc(C#N)cc1 | 6% (active)
4 | N#Cc1ccc(-c2nc3ccc(Br)cc3c(=O)n2O)cc1 | 1% (active)
5 | CCCCCn1c(=S)[nH]c2ncccc2c1=O | 40% (active)
6 | COc1ccc(-n2nc(C)cc2Nc2ccccc2C(=O)O)cc1 | 31% (active)
7 | CN1C(=O)/C(=N\OC(=O)c2cccc3ccccc23)c2ccccc21 | 15% (active)
8 | O=S(=O)(Nc1ccc(O)c2ccccc12)c1ccc(F)cc1 | -58% (inactive)
9 | COc1ccccc1CC(=O)Nc1ccc(OC)c(OC)c1 | -8% (inactive)
10 | COc1ccc2nc(-n3c(O)c(C4=c5ccccc5=NC4=O)[nH]c3=S)sc2c1 | -14% (inactive)
11 | CN(C)S(=O)(=O)c1cccc(C(=O)Nc2cccnc2)c1 | -6% (inactive)
12 | CC1CCCCC1n1c(=S)[nH]c2ccccc2c1=O (centres undefined) | 1% (active)
13 | COc1ccc(C(=O)CSc2nnc3ccc(-c4ccccn4)nn23)cc1 | -11% (inactive)
14 | C=CCn1c(SCc2ccc(C(=O)O)cc2)nc2sc(C)c(C)c2c1=O | 20% (active)
15 | CC(Nc1ccc(F)cc1)=[N+](C)CCNS(=O)(=O)c1ccc(Cl)cc1 | -3% (inactive)
16 | S=c1[nH]c2ccccc2c2ccccc12 | -3% (inactive)
17 | O=C(Nc1cccnc1)c1ccc(COc2cc(Cl)ccc2Cl)o1 | 0% (active)
18 | O=C(O)COc1ccc(NC(=O)c2ccc3c(c2)C(=O)N(C2CCCCC2)C3=O)cc1 | 4% (active)
19 | O=C(Nc1ccccc1)N1CCSc2cc(Cl)ccc21 | -1% (inactive)
20 | COc1ccc(N2CCN(CC(O)COc3ccc(F)cc3)CC2)cc1 (centres undefined) | -8% (inactive)
21 | O=c1c(-c2cccc3ccccc23)[n+]([O-])c2ccccc2n1O | 9% (active)
22 | CCOC(=O)c1sc2nc(N3CCOCC3)c3c(c2c1N)CCN(Cc1ccccc1)C3 | -5% (inactive)
23 | CCOC(=O)C1=C(Cc2ccc(C)cc2)C(=O)c2ccccc2C1=O | 17% (active)
24 | Cc1ccc(CNC(=O)CN(C(=O)C2(C)CC(=O)N=C3C=CC=CN32)c2ccccc2F)cc1 (centres undefined) | -8% (inactive)
25 | CCN1C(=O)C2(/C(=C(\O)c3ccc4c(c3)OCCO4)C(=O)C(=O)N2CCCOC)c2ccccc21 (centres undefined) | -11% (inactive)
26 | O=C(NC(=S)Nc1cccc(Cl)c1N1CCCCC1)c1cccs1 | -10% (inactive)

Row | SMILES | activity increase over dofetilide control, less the hit threshold
27 | COCCCN1C(=O)C(=O)/C(=C(/O)c2ccc(S(=O)(=O)N3CCOCC3)cc2)C1c1ccc(F)cc1 (centres undefined) | -5% (inactive)
28 | CN(Cc1cccc(C(F)(F)F)c1)Cc1nc(-c2cnccn2)no1 | -8% (inactive)
29 | CCCCC(CC)CNC(=O)Cn1c(=S)[nH]c2ncccc2c1=O (centres undefined) | -12% (inactive)
30 | COc1ccc(OC)c(NC(=O)COC(=O)c2ccc(-n3cnnn3)cc2)c1 | -10% (inactive)
31 | Cn1ncc2c(NNC(=O)c3ccc(O)cc3)ncnc21 | -15% (inactive)
32 | O=C(c1ccc(C(F)(F)F)cc1)C1CCCN(C(=O)CCc2ccncc2)C1 (centres undefined) | -7% (inactive)
33 | CC(C)(C)NC(=O)C(=O)NNC(=O)c1ccccc1 | -5% (inactive)
34 | O=C(COc1ccc(Cl)cc1Cl)NC(=S)Nc1ccccc1C(=O)O | -6% (inactive)
35 | Cc1ccc(OCc2ccoc2C(=O)O)cc1C | 11% (active)
36 | CN(C)c1ccc(NC(=O)CCCc2ccccc2)cc1 | -19% (inactive)
37 | Cc1c(C(=O)N/N=C/c2ccccn2)nnn1-c1nonc1N | -14% (inactive)
38 | Cc1ccccc1NC(=S)NC(=O)c1cc(-c2ccccc2)nc2ccccc12 | 27% (active)
39 | Cc1cc(C)c(S(=O)(=O)NCc2ccccn2)c(C)c1 | -6% (inactive)
40 | S=c1nc(Cc2ccccc2)[nH]c2ccccc12 | 78% (active)
41 | Cc1cc(C)cc(-n2c(C)cc(/C=N/NC(=O)CN(c3c(C)cccc3C)S(C)(=O)=O)c2C)c1 | -1% (inactive)
42 | O=C(N/N=C/c1cccs1)C(=O)Nc1cccc(Cl)c1 | -6% (inactive)
43 | CC(Oc1ccccc1F)C(=O)NC1CCS(=O)(=O)C1 (centres undefined) | -9% (inactive)
44 | O=c1c2c3c(sc2[nH]c(=S)n1Cc1ccco1)CCC3 | 18% (active)
45 | Cc1ccc(NC(=S)NC(=O)c2ccc(Br)o2)c(C)c1 | 0% (inactive)
46 | Cn1c(=O)c2sc3c(c2n(CC(=O)Nc2ccccc2)c1=O)COC(C)(C)C3 | -12% (inactive)
47 | CCOC(=O)c1c(NC(=O)CN2CCN(C(=O)c3ccco3)CC2)sc2c1CCCC2 | 7% (active)
48 | CCc1ccc(/C=N/NC(=O)c2nnn(-c3nonc3N)c2C(C)C)cc1 | -22% (inactive)
49 | COc1ccc(NC(=O)CSCC(=O)Oc2c(OC)cccc2OC)cc1 | -26% (inactive)
50 | COc1ccc(OC)c(NC(=S)NC(=O)c2ccc(Br)o2)c1 | 0% (active)
51 | COc1cc(OC)cc(C(=O)O/N=C(\N)c2cccc(C)c2)c1 | -14% (inactive)
52 | CCOc1ccc2nc(N3C(=O)/C(=C/c4ccccc4)NC3=S)sc2c1 | 71% (active)

Row | SMILES | activity increase over dofetilide control, less the hit threshold
53 | O=C(Nc1cccc2[nH]ncc12)c1ccc(F)cc1 | -7% (inactive)
54 | O=c1oc2ccccc2c2c1nc(C(F)(F)F)n2-c1ccccc1 | -20% (inactive)
55 | CC(C)(C)C(=O)NC(=S)N1CCOCC1 | 3% (active)
56 | COCC1CCCN(C(=O)c2ccc3oc(C(C)C)nc3c2)C1 (centres undefined) | -12% (inactive)
57 | Cc1csc(NC(=O)c2cn3ccccc3n2)n1 | -12% (inactive)
58 | Cc1ccc2cc(CN(CCCN(C)C)C(=S)NCc3ccccc3)c(=O)[nH]c2c1C | -19% (inactive)
59 | CCc1ccc(NC(=O)C(=O)NNC(=O)c2cccs2)cc1 | 61% (active)
60 | Cc1sc2nc[nH]c(=S)c2c1-c1ccccc1 | 36% (active)
61 | O=C(COc1ccc(Br)cc1Cl)NC(=S)N1CCc2ccccc21 | -4% (inactive)
62 | O=C(CCn1c(=S)[nH]c2cc3c(cc2c1=O)OCO3)NCc1ccc(Cl)cc1 | -8% (inactive)
63 | Cc1cccc(-n2c(=S)[nH]c3sc4c(c3c2=O)CCc2ccccc2-4)c1 | -6% (inactive)
64 | CSc1nc2c(c(=O)[nH]1)C(c1ccc(F)cc1)CC(=O)N2 (centres undefined) | 18% (active)
65 | CCC(=O)NC(c1cccs1)c1ccc2cccnc2c1O (centres undefined) | -8% (inactive)
66 | C/C(=N\O)C1CC(CC(=O)O)C1(C)C (centres undefined) | -13% (inactive)
67 | O=C(O)C[C@H]1c2cc(F)ccc2S(=O)(=O)N1C1CCCCC1 | -15% (inactive)
68 | NC(=O)CSc1nc2ccccc2c(=O)n1CCc1ccccc1 | -8% (inactive)
69 | COc1ccc(C(=O)NC(=S)NCCO)cc1Br | -17% (inactive)
70 | CC(=O)c1c(N2CCN(Cc3ccccc3)CC2)[nH]c(-c2ccccc2)nc1=S | 15% (active)
71 | CCC(C)C(NC(=O)C(C)NC(=O)CNC(=O)CNC(=O)OCc1ccccc1)C(=O)OC (centres undefined) (Cbz-GGAI-OMe; configuration not given here) | -22% (inactive)
72 | COc1ccc(OC)c(NC(=O)C(=S)NC2CCCCC2)c1 | -2% (inactive)
73 | Cc1ccc(C(C)NC(=O)c2cccs2)cc1C (centres undefined) | -21% (inactive)
74 | CCC(C)c1ccccc1NC(=O)c1[nH]c(C)c(C(C)=O)c1C (centres undefined) | -12% (inactive)
75 | COc1ccc(-n2c(O)c(/C=C3\C=Nc4ccccc43)c(=O)[nH]c2=O)cc1 | 21% (active)
76 | COCCn1nnnc1C(c1ccc(C(F)(F)F)cc1)N1CCOCC1 (centres undefined) | -20% (inactive)
77 | Cc1cccc(C(=O)NC(=S)NNC(=O)COc2c(C)cccc2C)c1 | -12% (inactive)
78 | Cc1ccccc1NC(=O)CN1C(=O)S/C(=C\c2ccc(-c3cccc(C(=O)O)c3C)o2)C1=O | 19% (active)

Row | SMILES | activity increase over dofetilide control, less the hit threshold
79 | N#C/C(=N\Nc1ccccc1F)c1nc(-c2ccccc2)cs1 | -14% (inactive)
80 | COC(=O)c1ccc(NC(=S)NC(=O)c2c(-c3ccccc3)noc2C)cc1 | -15% (inactive)
81 | CCCCCC/C(C)=C1/SC(=S)NC1=O | 87% (active)
82 | C/C(=N\Nc1cc(N2CCOCC2)ncn1)c1cccc([N+](=O)[O-])c1 | -24% (inactive)
83 | CCCCOC(=O)Nc1nnc(C(C)C)s1 | -14% (inactive)
84 | CCOc1ccccc1C(=O)NC1CC2CCCC(C1)N2Cc1nnnn1Cc1ccco1 (centres undefined) | -24% (inactive)
85 | C/C(=N\NC(=O)c1ccc(Cl)cc1)c1ccc(Br)s1 | -11% (inactive)
86 | Cc1cccc(N2C(=O)C(O)=C(C(=O)c3cccs3)C2c2cccc(Oc3ccccc3)c2)n1 (centres undefined) | -12% (inactive)
87 | Cc1ccccc1NC(=O)CSc1ccsc1[N+](=O)[O-] | -6% (inactive)
88 | Cc1cc(NC(=O)CSc2ccc(-c3ccc(F)cc3)nn2)no1 | -12% (inactive)
89 | Clc1ccc(Cc2ccccc2)nn1 | -10% (inactive)
90 | Cc1ccc(N=Cc2cc(Cl)cc(Cl)c2O)nc1 | 3% (active)
91 | CCN1C(=O)c2cccc3c(S(=O)(=O)NCC4CCCO4)ccc1c23 (centres undefined) | -22% (inactive)
92 | Cc1nnc(SCC2=C(C(=O)O)N3C(=O)C(NC(=O)Cn4nc(C(F)F)cc4C)C3SC2)s1 (centres undefined) | -5% (inactive)
93 | Cc1cccc(NC(=S)N/N=C2/CCCCc3ccccc32)c1 | -11% (inactive)
94 | COc1ccc(N2CC(C(=O)OCC(=O)Nc3ccccc3C)CC2=O)cc1 (centres undefined) | -5% (inactive)
95 | CCOc1cc(N2CCOCC2)c(OCC)cc1NC(=O)Cc1ccccc1 | -2% (inactive)
96 | Oc1c(N=NC(=S)Nc2ccccc2F)c2ccccc2n1Cc1ccccc1Cl | -2% (inactive)
97 | CCCCCCn1c(-c2cccs2)n[nH]c1=S | -8% (inactive)
98 | O=C(NC(=S)Nc1cccc(Cl)c1N1CCOCC1)c1cccs1 | -5% (inactive)
99 | CCN(CC)CCCNC(=O)c1cn(-c2cccc(OC)c2)c(=O)c2ccccc12 | -16% (inactive)
100 | O=C(COc1ccc(C(=O)c2ccccc2)cc1)Nc1cccnc1 | 4% (active)
101 | Cc1ccc(S(=O)(=O)NC(=S)NC2CCCCC2)cc1 | 3% (active)
102 | Cc1cc(C(=O)NCCN2C(=O)S/C(=C\c3cccs3)C2=O)ccc1[N+](=O)[O-] | -1% (inactive)
103 | CC(C)c1ccc(/C=N/n2c(COc3ccccc3)n[nH]c2=S)cc1 | 3% (active)
104 | O=c1cc(O)c2ccccc2n1Cc1ccccc1Cl | -8% (inactive)

From PubChem BioAssay AID1835 (Johns Hopkins Ion Channel Center, 2009)
